Structures are written as SMILES. Several values for one entry are separate records, joined by “and”; a condition that tells them apart may be missing. Equal values may be shown once. Results filed as inconclusive are left out. Activity calls are given as the source filed them. Calls follow the shape of the dose curve; as a rule, active = well fitted inhibition curve with a large enough effect in the repeat runs; inconclusive = weak or mixed curves; inactive = no such curve, though single readings can be large or run the other way.
% is scaled to controls: 0 for no effect and ±100 for the full control effect; potency is read from the fitted curve at half-maximal effect.

The assay deals with Cytochrome P450 2C9 (Homo sapiens) (UniProt P11712). Nature of the assay: Cytochrome P450 Family 2 Subfamily C Member 9 (CYP2C9) small molecule antagonists: luciferase reporter qHTS assay (AID 1671198). Also: nearly all actives have a fitted effect of over 50% in size. The following applies: P450-Glo CYP2C9 enzyme assay, luciferin luminescence; series mostly up to 115 µM; activity change, negative = inhibition: at the top concentration. Put shortly: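 CYP2C9 activity was measured with a P450-Glo proluciferin substrate. Enzyme–substrate mix was held with compound for 10 min at room temperature, then NADPH regeneration solution was added for 1 h at 37C. Luciferin product was read as luminescence.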
Sequence of Cytochrome P450 2C9 (Homo sapiens) (P11712 whole entry, looked up): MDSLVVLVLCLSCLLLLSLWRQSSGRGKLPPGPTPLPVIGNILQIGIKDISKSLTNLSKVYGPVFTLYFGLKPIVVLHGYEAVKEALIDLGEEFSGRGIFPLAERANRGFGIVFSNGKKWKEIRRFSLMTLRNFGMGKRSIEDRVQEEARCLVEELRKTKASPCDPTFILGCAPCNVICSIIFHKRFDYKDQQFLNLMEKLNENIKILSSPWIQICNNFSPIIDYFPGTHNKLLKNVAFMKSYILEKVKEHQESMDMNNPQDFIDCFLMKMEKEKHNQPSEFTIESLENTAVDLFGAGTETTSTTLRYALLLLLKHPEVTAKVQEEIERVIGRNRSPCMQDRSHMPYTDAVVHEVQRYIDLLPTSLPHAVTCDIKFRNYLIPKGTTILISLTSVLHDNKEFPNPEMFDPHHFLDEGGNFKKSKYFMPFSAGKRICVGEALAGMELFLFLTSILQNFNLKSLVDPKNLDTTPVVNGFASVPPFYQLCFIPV
`c1ccc(OCc2ccc(CCCN3CCOCC3)cc2)cc1`: the Potency is 38.9 µM (active). As for `CC(=O)/C=C/C1C(C)=CCCC1(C)C` (stereo not drawn), the “activity change, negative = inhibition” value was -15.9% (inactive). Take `N#Cc1cc2ccccc2c2ccccc12`: the Potency is 35.8 µM (active). With `O=c1c2ccccc2nnn1CCl`, the Potency is 71 µM (active). Consider `O=C(CCN1CCN2CCCC2C1)N1c2ccccc2Sc2ccc(Cl)cc21` (stereo not drawn), for which the activity change, negative = inhibition was 11.9% [at 23.6 µM] (inactive).

With `CC(C)c1ccc2c(C(C)C)cc(C(C)C)c(S(=O)(=O)O)c2c1`, the Potency was 29.2 µM (active). `ClC(Cl)(Cl)c1ccc(C(Cl)(Cl)Cl)cc1`: the Potency was 39.5 µM (active). As to `O=C(NS(=O)(=O)/C=C/c1cccs1)c1ccc(F)cc1Br`, the Potency is 7.1 µM (active). In the case of `COCCCCCCCCOCCC[Si](C)(O[Si](C)(C)C)O[Si](C)(C)C`, the Potency is 35.6 µM (active).

In the case of `NC(N)=N/N=C/c1c(Cl)cccc1Cl`, the “activity change, negative = inhibition” value is 35.7% [at 53 µM] (inactive). Regarding `COc1ccc2[nH]c(S(=O)Cc3ncc(C)c(OC)c3C)nc2n1` (stereo not drawn), the Potency was 17.4 µM (active). Regarding `C=CC[N+]1([C@H]2C[C@H]3[C@@H]4CC[C@H]5C[C@H](OC(C)=O)[C@@H](N6CCCCC6)C[C@]5(C)[C@H]4CC[C@]3(C)[C@H]2OC(=O)CC)CCCCC1`, the “activity change, negative = inhibition” value is 1.88% [at 53 µM] (inactive).

As to `COc1ccccc1OC(=O)Oc1ccccc1OC`, the “activity change, negative = inhibition” value is 89.9% [at 53 µM] (inactive). Same read-out and setting: with `Nc1cnn([C@@H]2O[C@H](CO)[C@@H](O)[C@H]2O)c(=O)n1` the figure was 8.47% (inactive).

For the compound `CCOc1ccc2[nH]cc(C(=O)NCc3ccccc3)c(=O)c2n1`, the Potency was 25.2 µM (active).

In the case of `Cn1c(=O)c2c(ncn2CC(O)CO)n(C)c1=O` (stereo not drawn), the “activity change, negative = inhibition” value was 14.2% [at 53 µM] (inactive). With `Cc1c(Cn2ccnc2)c2ccccc2n1CCC(=O)O`, the Potency is 3.09 µM (active). For the compound `CCCCOC(=O)c1ccccc1C(=O)OCC(CC)CCCC` (stereo not drawn), the Potency was 12.6 µM (active). On the same count and under the same terms, with `Cn1sccc1=O` the figure was 31.7 µM (active) and 35.6 µM (active); with `CCOC(=O)C1=C(C)NC(C)=C(C(=O)OC)C1c1cccc([N+](=O)[O-])c1` (stereo not drawn), 0.977 µM (active). Consider `O=C(c1ccc(O)cc1)c1ccc(O)cc1`, for which the “activity change, negative = inhibition” value is -44.3% (inactive). Regarding `C=Cc1c(C)c2cc3[nH]c(cc4nc(cc5nc(cc1[nH]2)C(C)=C5CCC(=O)O)C(CCC(=O)O)=C4C)c(C)c3C=C`, the “activity change, negative = inhibition” value was -6.58% [at 53 µM] (inactive). Still for that read-out and setting: with `CCCC[C@H]1CN(CC2CCOCC2)C(=O)OC12CCN(C1(C)CCN(C(=O)c3c(C)ncnc3C)CC1)CC2` the figure was -10.7% (inactive); with `CCCCCCOC(=O)CCC`, 3.11% (inactive). As to `CC(=O)c1c(C)c([N+](=O)[O-])c(C(C)(C)C)c([N+](=O)[O-])c1C`, the “activity change, negative = inhibition” value is -27% (inactive). In the case of `Oc1ccc(Sc2ccc(O)cc2)cc1`, the “activity change, negative = inhibition” value is 11.2% (inactive). Consider `O=S1(=O)c2cccc3cccc(c23)N1CCCN1CCN(c2ccc(F)cc2)CC1`, for which the “activity change, negative = inhibition” value is 59.4% [at 53 µM] (inactive). For the compound `OC(CCN1CCCCC1)(c1ccccc1)C1CCCCC1` (stereo not drawn), the “activity change, negative = inhibition” value was -14.9% [at 53 µM] (inactive). In the case of `O=C(Nc1ccccc1)OCC(CN1CCCCC1)OC(=O)Nc1ccccc1` (stereo not drawn), the Potency is 17.4 µM (active). On the same count and under the same terms, with `S=C(S)NCCNC(=S)S` the figure was 35 µM (active); with `COC(=O)CSc1cc(N=c2sc(=O)n3n2CCCC3)c(F)cc1Cl`, 8.94 µM (active); with `CC(C)(Oc1ccc(Cl)cc1)C(=O)OCCCOC(=O)C(C)(C)Oc1ccc(Cl)cc1`, 5.49 µM (active). Turning to `CC(=O)O[C@H]1C[C@@H]2CC[C@@H]3[C@H](CC[C@@]4(C)[C@H]3C[C@H]([N+]3(C)CCCCC3)[C@@H]4OC(C)=O)[C@@]2(C)C[C@@H]1N1CCCCC1`, the “activity change, negative = inhibition” value is -2.45% [at 53 µM] (inactive). Still for that read-out and setting: with `CN1CCC(=C2c3ccccc3C=Cc3ccccc32)CC1` the figure was -1.87% [at 53 µM] (inactive); with `Nc1ccc(C(=O)Nc2ccccc2N)cc1`, 2.61% [at 53 µM] (inactive).

Regarding `Nc1nc(N)c(-c2ccccc2)s1`, the “activity change, negative = inhibition” value was -12.6% [at 53 µM] (inactive).

For the compound `O=C(O)C(c1ccc(Cl)cc1)c1ccc(Cl)cc1`, the Potency was 15.9 µM (active).

With `O=C(O)C1CCC(C(=O)O)CC1` (stereo not drawn), the “activity change, negative = inhibition” value is -5.48% (inactive).

For the origin of these results see PubChem BioAssay (Tox21).
